In PubChem BioAssay (NCATS):
Records with an inconclusive call do not appear. The source made the active and inactive calls. The call rests on the fitted dose curve; in most records, active means well fitted inhibition curve with a large enough effect; inconclusive means small, poorly fitted or top-dose-only effect; inactive means flat fitted curve, though single readings scatter.

Experiment: qHTS to identify inhibitors of the type 1 interferon - major histocompatibility complex class I in skeletal muscle: primary screen against the NCATS Pharmaceutical Collection (AID 1347407);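 further: luminescence of HiBiT knocked into endogenous HLA-B as interferon-induced MHC class I level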
Conditions: human skeletal muscle cells, IFN-b-induced MHC-I HiBiT luminescence, 24 h; series mostly up to 45.9 µM; activity change, negative = inhibition: at the top concentration
In short: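 Cells were seeded with 4 ng/ml IFN-beta, incubated 1 h, then dosed with compounds over eight 1:5 steps up to 46 uM final. After 24 h at 37 C, HiBiT lytic reagent was added and luminescence read after 10 min lysis in the dark.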
On the % scale 0 is the no-effect control and ±100 the full control effect; potency means the concentration at half of the fitted maximal effect.

Structure (SMILES) | activity change, negative = inhibition | Potency
CN(C)CCc1c[nH]c2cccc(OP(=O)(O)O)c12 | 8.37% [at 92.2 µM] (inactive) | –
CCN[C@@H](C)Cc1ccccc1 | -3.37% [at 92.2 µM] (inactive) | –
CC(C)(C)NCC(O)c1cc(Cl)c(N)c(C(F)(F)F)c1 (centres undefined) | 1.84% (inactive) | –
CNCC(=O)c1ccc(O)c(O)c1 | -9.3% (inactive) | –
O=C1OC(c2ccc(O)c(S(=O)(=O)O)c2)(c2ccc(O)c(S(=O)(=O)O)c2)c2c(Br)c(Br)c(Br)c(Br)c21 | -2.85% (inactive) | –
c1ccc(N2CCNCC2)cc1 | 4.82% (inactive) | –
C[C@]12CC[C@H]3[C@@H](CC[C@@]45O[C@H]4C(O)=C(C#N)C[C@]35C)[C@H]1CC[C@H]2O | – | 11.8 µM (active)
c1ccc2c(c1)sc1ccccc12 | -17.5% (inactive) | –
C[N+]1(CCF)[C@@H]2CC[C@H]1CC(OC(=O)C(O)(c1ccccc1)c1ccccc1)C2 (some centres undefined) | 12.4% (inactive) | –
C[C@]12CC[C@H]3[C@@H](CCC4=CC(=O)CC[C@@H]43)[C@@H]1CC[C@@H]2OC(=O)CCC1CCCCC1 | -3.84% (inactive) | –
c1ccc(CN2CCNCC2)cc1 | 6% [at 154 µM] (inactive) | –
O=C1OC(CCN2CCCCC2)OC1(c1ccccc1)c1ccccc1 (centres undefined) | -2.49% (inactive) | –
COC(=O)[C@@H](N)CCCN/C(N)=N/[N+](=O)[O-] | -0.862% (inactive) | –
O=C(O)CCCc1ccc(N(CCCl)CCCl)cc1 | 3.34% (inactive) | –
O=C1c2ccccc2C(=O)C1C(=O)C(c1ccccc1)c1ccccc1 | -23.8% (inactive) | –
O=c1[nH]c2ccccc2n1C1CCNCC1 | 1.23% (inactive) | –
COC(=O)C(Cl)C(=O)OC | 11.6% (inactive) | –
CCN(CC)C(=O)[C@@H]1C=C2c3cccc4[nH]cc(c34)C[C@H]2N(C)C1 | -17.7% [at 154 µM] (inactive) | –
CC(Cc1ccccc1)N(C)Cc1ccco1 (centres undefined) | 0.994% (inactive) | –
COc1c2c(cc3c1OCO3)CCN(C)C2 | -3.29% (inactive) | –

Structure (SMILES) | activity change, negative = inhibition | Potency
Oc1ccc(Cl)cc1 | -1.07% (inactive) | –
CC[N+]1(CC)CCC(OC(=O)C(O)(c2ccccc2)c2ccccc2)C1 (centres undefined) | -5.79% (inactive) | –
CN1CC[C@]23c4c5ccc(O)c4O[C@H]2[C@@H](O)CC[C@H]3[C@H]1C5 | 0.713% [at 92.2 µM] (inactive) | –
C[C@]12CC[C@@H]3c4ccc(OC(=O)N(CCCl)CCCl)cc4CC[C@H]3[C@@H]1CC[C@@H]2O | -2.84% (inactive) | –
O=C1c2ccccc2C(=O)c2ccccc21 | 4.37% [at 19 µM] (inactive) | –
CC(C(=O)c1ccccc1)N(C)C (centres undefined) | -3.62% (inactive) | –
Nc1nc(N)nc(NC2CC2)n1 | -2.42% (inactive) | –
CCCOC(=O)c1cncn1C(C)c1ccccc1 (centres undefined) | 6.94% (inactive) | –
CCC(CC)(CNC(=O)CCCO)c1cccc(OC)c1 | 6.45% (inactive) | –
CC(=O)OCC1=C(C(=O)O)N2C(=O)[C@@H](N)[C@H]2SC1 | -0.859% [at 19 µM] (inactive) | –
C=CCC1(C(C)CC)C(=O)NC(=O)NC1=O (centres undefined) | -4.79% (inactive) | –
NC(=O)CS(=O)C(c1ccccc1)c1ccccc1 (centres undefined) | -16.3% (inactive) | –
C#C[C@]1(O)CC[C@H]2[C@@H]3CCC4=CC(=O)CC[C@]4(C)[C@H]3CC[C@@]21C | 4.23% (inactive) | –
O=C1CN=C(c2ccccc2)c2cc([N+](=O)[O-])ccc2N1 | -7.01% (inactive) | –
CCN(CC)CCc1c[nH]c2ccccc12 | -1.64% [at 154 µM] (inactive) | –
CC(C)NC(C)C | 10.3% (inactive) | –
CC(C)c1c(CN(C)C(C)Cc2ccccc2)n(C)n(-c2ccccc2)c1=O (centres undefined) | -3.56% (inactive) | –
Clc1ccc(C(c2ccc(Cl)cc2)C(Cl)(Cl)Cl)cc1 | -7.62% (inactive) | –
CN1C(=O)NC(=O)C(C)(C2=CCCCC2)C1=O (centres undefined) | -17.6% (inactive) | –
